Measurements reported in the supplement of paper PMC12669032.
A number with no mark means an inactive call.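 The calls were made as follows: active = AUC reduced over 20% with Padj below 0.05 in at least 2 of 3 replicates; inactive = otherwise.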

Experiments:
Assay in all cases: growth AUC relative to DMSO control (median of replicates) (fraction); higher = more growth (less inhibition), active = hit call of the paper
Details in all cases: 20 µM; 24 h
[1] = test system: Akkermansia muciniphila
Procedure, shortened: (§1)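 Gut bacteria were grown singly in mGAM at 37 °C without oxygen, from OD600 0.05, alongside 20 µM compound in 1% DMSO, and OD600 was read each hour for 24 h. Area under the growth curve was normalised to the median of solvent-only wells per plate, or to row and column medians on the industrial chemical plate. The minimum OD was set to 0 beforehand, and the reported value is the median of three biological replicates grown on separate days.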

[2] = test system: Bacteroides caccae
Procedure, shortened: as §1

[3] = test system: Bacteroides clarus
Procedure, shortened: as §1

[4] = test system: Bacteroides dorei
Procedure, shortened: as §1

[5] = test system: Bacteroides stercoris
Procedure, shortened: as §1

[6] = test system: Bacteroides thetaiotaomicron
Procedure, shortened: as §1

[7] = test system: Bacteroides uniformis
Procedure, shortened: as §1

[8] = test system: Bifidobacterium longum subsp. longum
Procedure, shortened: as §1

[9] = test system: Clostridium difficile
Procedure, shortened: as §1

[10] = test system: Collinsella aerofaciens
Procedure, shortened: as §1

[11] = test system: Coprococcus comes
Procedure, shortened: as §1

[12] = test system: Escherichia coli ED1a
Procedure, shortened: as §1

[13] = test system: Escherichia coli IAI1
Procedure, shortened: as §1

[14] = test system: Eubacterium rectale
Procedure, shortened: as §1

[15] = test system: Fusobacterium nucleatum subsp. animalis
Procedure, shortened: as §1

[16] = test system: Lactobacillus gasseri
Procedure, shortened: as §1

[17] = test system: Lactobacillus paracasei
Procedure, shortened: as §1

[18] = test system: Odoribacter splanchnicus
Procedure, shortened: as §1

[19] = test system: Parabacteroides distasonis
Procedure, shortened: as §1

[20] = test system: Parabacteroides merdae
Procedure, shortened: as §1

Compound	growth AUC [1]	growth AUC [2]	growth AUC [3]	growth AUC [4]	growth AUC [5]	growth AUC [6]	growth AUC [7]	growth AUC [8]	growth AUC [9]	growth AUC [10]	growth AUC [11]	growth AUC [12]	growth AUC [13]	growth AUC [14]	growth AUC [15]	growth AUC [16]	growth AUC [17]	growth AUC [18]	growth AUC [19]	growth AUC [20]
CCNC(=O)NC(=O)/C(C#N)=N/OC	0.998	1	1	0.983	1.08	1	0.956	0.901	0.965	1.07	1.05	1.04	1.02	0.919	1.2	1.06	0.94	1.02	1.04	1.01
CNC(=O)Oc1cc(C)c(S(C)(=O)=O)c(C)c1	0.967	1.02	0.963	0.995	0.995	0.97	0.97	0.985	0.998	1.01	0.98	0.981	0.963	0.971	1.05	0.999	1.02	1.01	1.05	1.02
CCCCCCCCCCCCCN1CC(C)OC(C)C1 (stereo not given)	0.931	0.969	1	1.01	1.03	0.993	0.982	0.908	0.923	0.941	0.999	1.01	0.966	0.991	0.964	0.937	1.08	0.984	0.984	0.973
CC(C)(C)C(O)C(Cc1ccc(Cl)cc1Cl)n1cncn1 (mixture of isomers)	1.11	0.923	0.969	0.889	0.868	0.921	0.932	1.04	1.01	0.936	0.982	0.981	0.979	0.845	0.963	0.947	1.01	0.989	0.871	0.889
CS(=O)(=O)NC(=O)c1cc(Oc2ccc(C(F)(F)F)cc2Cl)ccc1[N+](=O)[O-]	1.03	1.01	0.955	0.972	0.875	0.993	0.992	1.04	0.94	0.951	0.926	0.971	0.962	1.09	0.906	0.958	1.01	1.09	0.984	0.978
O=C(O)C(F)(F)C(F)(F)C(F)(F)C(F)(F)C(F)(F)C(F)(F)C(F)(F)C(F)(F)C(F)(F)F	0.991	0.977	0.933	1.01	0.998	1.1	1.02	0.939	0.968	0.984	0.991	1.01	1.01	0.892	1.01	1.01	1.03	0.993	0.913	0.97
CCCC(Cn1cncn1)c1ccc(Cl)cc1Cl (stereo not given)	1.01	0.936	0.987	0.977	1.2	0.949	0.941	1.07	0.911	0.992	0.919	0.997	1.03	0.73 (active)	1.05	1.05	0.987	0.962	0.991	0.969
CC(C)Nc1nc(Cl)nc(NC(C)C)n1	0.954	0.825	0.989	0.965	1.14	0.96	1.02	1.07	0.986	0.961	0.958	1.03	0.978	1.07	1.04	0.983	1.06	0.797	1.02	0.968
CC1(C)C(/C=C(\Cl)c2ccc(Cl)cc2)C1C(=O)OC(C#N)c1ccc(F)c(Oc2ccccc2)c1 (stereo not given)	0.965	0.993	0.985	1.04	1	1	0.99	0.94	1.09	1.04	0.968	0.986	1.01	0.864	1.02	1.04	0.913	1.03	1	1
CNC(=O)O/N=C(\C)C(C)S(C)=O (stereo not given)	0.963	0.997	0.976	0.996	1	0.983	0.997	0.996	1	0.995	1.01	1.02	0.987	0.914	1.02	0.881	1.02	1.04	1.05	1.02
O=CNC(N1CCN(C(NC=O)C(Cl)(Cl)Cl)CC1)C(Cl)(Cl)Cl (stereo not given)	1.13	0.947	0.923	0.849	0.879	0.919	0.985	1.08	0.957	0.938	0.946	0.975	0.935	0.881	0.658 (active)	0.873	1.06	1.01	0.914	0.948
O=C(Nc1ccccc1)N(Cc1ccc(Cl)cc1)C1CCCC1	0.953	0.983	0.991	0.991	0.972	0.964	0.969	1.02	1.03	0.98	0.94	1	0.99	1.03	0.985	1.01	1.06	1.03	0.893	0.922
CCCCCCCCn1sccc1=O	1.04	0.924	0.442 (active)	0.912	0.995	0.689 (active)	0.731	0.571 (active)	0.848	0.776 (active)	0.958	0.944	0.938	0.868	0.83	0.757 (active)	1.01	0.597	0.129 (active)	0.00935 (active)
CC1(C)CC/C(=C\c2ccc(Cl)cc2)C1(O)Cn1cncn1 (stereo not given)	0.95	0.976	0.983	0.965	0.792	0.971	0.995	1.08	0.984	0.987	0.974	0.999	0.98	0.986	0.97	0.935	0.955	1.04	0.964	0.967
CCCN(CCC)C(=O)SCc1ccccc1	1.04	0.994	0.996	0.976	1.13	0.972	0.985	0.967	0.987	0.998	1.01	1.01	0.985	1.09	1.01	1.02	0.963	1.08	0.89	0.998
CCOP(=S)(OCC)OP(=S)(OCC)OCC	0.981	0.986	0.953	0.993	1.02	0.956	0.988	1.01	0.986	1.02	0.985	0.968	0.979	0.928	1.04	1.23	1.04	0.98	1.02	0.984
